Source: PubChem BioAssay AID1487 (National Center for Advancing Translational Sciences (NCATS), 2009)
The campaign covered roughly 200,000 compounds. About 25 (0.01%) were called active. Another 23% or so got no clear call; they are omitted. The call rests on the fitted dose curve; in most records, active means well fitted inhibition curve with a large enough effect in the signal ratio, with a control signal flat (not every such curve was filed as active); inconclusive means small, poorly fitted or top-dose-only effect, or effect the other way, or a change in a side signal; inactive means flat fitted curve, though single readings scatter; the % refers to the signal ratio. The entries come from a sample that favours actives as a whole.

test: qHTS Assay for Modulators of Lamin A Splicing; conditions: HeLa LMNA splicing GFP/RFP minigene ratio, 48 h; series mostly up to 46 µM; ratio change, negative = inhibition: at the top concentration
Source text: NCGC Assay Overview: Hutchinson-Gilford Progeria Syndrome (HGPS) is a pediatric premature aging disease caused by a spontaneous mutation in the lamin A/C (LMNA) gene. The mutation activates a cryptic splice site in the LMNA pre-mRNA which results in production of a pre-lamin A protein that cannot be processed properly. The mutant protein accumulates in the nucleus and negatively affects numerous cellular functions. Correction of the splicing defect in HGPS patient cells using a targeted oligonucleotide (exo11) leads to reversal of the cellular disease phenotypes. To identify small molecule modulators of aberrant LMNA splicing, a homogenous assay was constructed in HeLa cells that used a GFP containing minigene to report on correction of aberrant splicing in lamin A and a RFP (DsRed2) to report on cell viability, uniformity and nonspecific effects on the assay signal. This assay was adapted to laser-scanning microplate cytometry (Acumen, TTP Labtech) where miniaturization of the assay to a 1,536-well plate format was possible. References: Bowen, W. P.; Wylie, P. G. Application of Laser-Scanning Fluorescence Microplate Cytometry in High Content Screening. Assay Drug Dev Technol 2006;4:209-221. Scaffidi P, Misteli T. Reversal of the cellular phenotype in the premature aging disease Hutchinson-Gilford progeria syndrome. Nat.
NCGC Assay Protocol Summary: Reagents/Controls: Stable clones expressing DsRed2 and lamin A-EGFP were generated by Cell and Molecular Technologies in S3 HeLa cells. HeLa cells were prepared for the assay when they were 70-90% confluent. The cells were counted and resuspended in Opti-MEM I (no phenol red; Gibco), 2% FBS, 1% penicillin/ streptomycin (Gibco) at concentration of 120 cells/uL concentration. The suspension was passed through a Falcon basket filter with pore size 40um (Beckton Dickson). Control titrations: column […] 1536-well plate contained a sixteen point titration (1:2 dilutions) in duplicate of ancitabine (Sigma: A8598) beginning at 40 uM final concentration. Column 2 contained a sixteen point titration (1:2 dilutions) of cycloheximide beginning at 1.4 mM final concentration. Column 3 contained ancitabine at 40 uM and column 4 contained was the vehicle control (0.5% DMSO final concentration). Assay Steps: 5 uL of HeLa cells were plated in Aurora LoBase black clear bottom (cyclic-olefin polymer) 1536-well plates at a final density of 600 cells/well. Controls and library compounds were added with a 1536-well pin array using the Kalypsys pin-tool. The plates were then incubated for 48 hrs in a cell-culture incubator (37 °C; 5% CO2, 98% humidity). Following incubation the plates were read on the Acumen Explorer using the 488 nm laser. Data was collected on objects between 10 and 100 um in size. Cell objects were defined by a 15 um width x 10 um depth filter. The ratio of the total object intensity in PMT1 (500-530 nm emission; GFP) over PMT3 (575-640 nm emission; RFP) was calculated for analysis. Keywords: NIH Roadmap, MLSCN, MLI, MLSMR, qHTS, NCGC, lamin A, Progeria, RNA splicing.
On the % scale 0 is the no-effect control and ±100 the full control effect; potency means the concentration at half of the fitted maximal effect.

Ratio change, negative = inhibition, inactive:
Cc1ccc(S(=O)(=O)NC(=O)N2CCCN(Cc3ccc(F)cc3)CC2)cc1 -2.61%
Cc1ccc(-n2nc(C)c3c(C)cc(=O)n(CC(=O)Nc4ccc(C(C)C)cc4)c32)cc1 -0.422%
COc1cccc(NC(=S)N(Cc2ccc(C)cc2)Cc2ccccn2)c1 -5.44%
COc1cc(/C=N/Nc2ccc(C)cc2)cc(Br)c1O 10.1%
CCOC(=O)c1cccc(NC(=O)c2cc(S(=O)(=O)N3CCCC(C)C3)cn2C)c1 (stereo not given) -2.92%
Cc1ccc(C)c(N2CCN(S(=O)(=O)c3ccc4c(c3)C(C(C)C)C(=O)N4)CC2)c1 (stereo not given) -10.7%
CCOC(=O)c1cnc2[nH]c3ccccc3n2c1=O 4.43%
CC(=O)c1ccc(NC(=O)CSc2c(C(C)C)cnc3c2c(=O)n(C)c(=O)n3C)cc1 -2.64%
Cc1cccc(OCCC(=O)Nc2cc(S(=O)(=O)N3CCCCC3)ccc2N2CCOCC2)c1 6.84%
CC1CN(/C=C/C(=O)C(F)(F)F)CC(C)O1 (stereo not given) -0.822%
COc1ccc(CNS(=O)(=O)c2cc3c4c(c2)CCN4C(=O)CC3)cc1 -8.87%
COc1ccc(Br)cc1/C=N/Nc1ccc(Cl)c(C(=O)O)c1 -12.6%
CCCN(CCC)CCNC(=O)c1ccc2c(c1)NC(=O)C(CS(=O)(=O)Cc1cccc(Br)c1)N2 (stereo not given) -3.12%
Cc1ccccc1OCCSc1nc2ccc(NC(=O)c3ccco3)cc2s1 -7.54%
O=C(CN(c1cccc(Cl)c1)S(=O)(=O)c1ccccc1)NN=C1CCCC1 14.5%
Cc1cccc(NC(=O)c2cc([N+](=O)[O-])ccc2N2CCN(C)CC2)c1 -17.1%
C/C(Cn1nnc2ccccc21)=N\OC(=O)c1cc(F)c(F)cc1Cl 0.235%
COc1cc(OC)cc(C(=O)NCCc2csc3nc(-c4ccccc4F)nn23)c1 -12.9%
CC(C)CCNC(=O)CSc1nc2ccccc2nc1Cc1ccc(Cl)cc1 -3.3%
CC(=O)NC(Cc1ccc(F)c(F)c1)C(=O)NC1CCN(c2nnnn2-c2ccccc2)CC1 (stereo not given) 7.55%
O=C(CN1CCSCC1)N/N=C/c1ccc(Cl)cc1 -10.4% [at 9.22 µM]
O=C(CNC(=O)c1cc(=O)[nH]c2ccccc12)Nc1ccc(F)c(F)c1 3.5% [at 9.22 µM]
Cc1cccc(Oc2c([N+](=O)[O-])c(=O)n(C)c3ccccc23)c1 4.53%
COC(=O)C(C)NC(=O)COc1ccc2ccccc2c1 (stereo not given) 4.35%
COc1ccccc1CN(C)c1nnnn1-c1ccccc1 -21.9%
Cc1cccc(N2CCN(C(=O)CCSCc3ccccc3F)CC2)c1C -21.7%
COc1ccc(C(=O)Nc2cccc(S(C)(=O)=O)c2)cc1 -6.99%
C/C(CC(=O)N1CCN(C=O)CC1)=N\NC(=O)c1ccc(Br)cc1 8.38%
Cc1cccc(NC(=O)c2ccc(F)c(S(=O)(=O)N(C)C3CCCCC3)c2)c1 -4.34%
O=C(Nc1ccc2nc(SCC(=O)N3CCc4ccccc43)sc2c1)c1ccccc1F 3.72%
Cc1ccc(NC(=O)Cn2c(=O)n(CCC(=O)NC3CCN(Cc4ccccc4)CC3)c(=O)c3ccccc32)cc1 9.28%
COc1cccc(N(Cc2nnc3n2CCCCC3)C(=O)Nc2ccccc2F)c1 -6.23%
Cc1ccc(C)c(-n2ccnc2SCC(N)=O)c1 7.68%
Cc1cnc(C(=O)OCC(=O)N2CCc3ccccc32)cn1 1.94% [at 9.22 µM]
O=C(Nc1ccccc1C(=O)O)c1cc(S(=O)(=O)N2CCCCC2)cs1 5.58%
Cc1ccc(C(c2nnnn2C(C)(C)C)N2CCc3ccccc3C2)cc1 (stereo not given) -3.87% [at 46.1 µM]
COc1ccc(SCc2cc(=O)c3ccc(C)c(C)c3[nH]2)cc1 -9.07%
COc1ccc(NC(=O)c2sc3nc(-c4cc5cccc(OC)c5oc4=O)[nH]c(=O)c3c2C)cc1 13%
O=C(CC1C(=O)NCCN1Cc1ccc(-c2ccccc2)cc1)NCc1ccncc1 (stereo not given) 13.2%
Cc1csc(NC(=O)Nc2ccccc2[N+](=O)[O-])n1 2.56%
O=C(NCCc1ccccc1)c1cnc2sc(N3CCCC3)nn2c1=O 15.1%
Cc1nc([N+](=O)[O-])cn1CC(=O)Nc1ccc2c(c1)OCO2 -9.08%
O=[N+]([O-])c1cc([N+](=O)[O-])c2cccnc2c1O 1.6%
COc1cc(NC(=O)c2cccnc2SC)cc(OC)c1 -6.83%
COCC(C)NCc1cc(Br)ccc1OC (stereo not given) 3.32%
Cc1nccn1CCCNC(=O)CC1C(=O)NCCN1Cc1ccc(Cl)c(F)c1 (stereo not given) -1.13%
Cc1c(CCOC(=O)c2cc([N+](=O)[O-])ccc2Cl)sc[n+]1CCCCS(=O)(=O)[O-] 11.9%
CC(C(=O)N=Nc1c(O)n(C)c2ccc(Br)cc12)n1cnc2ccccc2c1=O (stereo not given) -4.31%
O=Cc1ccc(Oc2cccc(C(F)(F)F)c2)nc1 11.1%

Potency, active:
CCOC(=O)c1c(-c2cccc(C)c2)csc1NC(=O)c1c(-c2ccccc2)noc1C 0.631 µM
